# Test results taken from PubChem BioAssay (Tox21).
# Records with an inconclusive call do not appear. Where a call stands in place of a potency, no number is given. Activity calls are given as the source filed them. Calls come from the whole dose curve; as a rule, active = well fitted cell-killing curve with a large enough effect in the repeat runs; inconclusive = weak or mixed curves, or effect the other way; inactive = flat fitted curve, though single readings scatter.
# Test: cAMP Responsive Elements (CRE) small molecule antagonists, cell-based qHTS assay: qHTS cell viability counter screen (AID 2060913); note: nearly all actives have a fitted effect of over 40% in size
# Conditions: CRE-bla HEK293T viability, CellTiter-Glo luminescence, 5 h; series mostly up to 92.4 µM
# Method in brief: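 CRE-bla HEK293T cells (2,000/well, 18 h) given compound plus NKH477 0.25 uM final for 3 h at 37C; viability counter-screen by CellTiter-Glo luminescence in same wells after 30 min.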
# Potency is the fitted concentration of half-maximal effect.
row,SMILES,Potency
1,CCC(C)CCCC(C)(C)O (stereo not given),inactive
2,CCN(Cc1cccc(S(=O)(=O)O)c1)c1ccc(C(=C2C=CC(=[N+](CC)Cc3cccc(S(=O)(=O)O)c3)C=C2)c2ccc(O)cc2S(=O)(=O)[O-])cc1,inactive
3,CCN1CCCC(OC(=O)C(c2ccccc2)c2ccccc2)C1 (stereo not given),inactive
4,Cc1ccccc1C(=O)O,inactive
5,CC(=O)OCC(=O)[C@@]1(O)CC[C@H]2[C@@H]3CCC4=CC(=O)C=C[C@]4(C)[C@H]3[C@@H](O)C[C@@]21C,inactive
6,NC(=O)C1CO1 (stereo not given),inactive
7,CCCCCN(CCCOC)C(=O)C(CCC(=O)O)NC(=O)c1ccc(Cl)c(Cl)c1 (stereo not given),inactive
8,COc1ccc2nc(NC(=O)Nc3ccccc3)sc2c1,inactive
9,CC[C@H]1CN2CCc3cc(OC)c(OC)cc3[C@@H]2C[C@@H]1C[C@H]1NCCc2cc(OC)c(OC)cc21,inactive
10,c1ccc(Sc2ccccc2)cc1,inactive
11,CCCCCCOC(=O)c1ccccc1O,inactive
12,Cc1cccc2c1ccc1ccccc12,inactive
13,O=C(/C=C/c1ccccc1)OC/C=C/c1ccccc1,inactive
14,CNC(=S)N(C)C,inactive
15,Cc1ccco1,inactive
16,CC(C)Oc1ccccc1O,inactive
17,FC(F)(F)C(F)(F)C(F)(F)C(F)(F)C(F)(F)C(F)(F)CCI,inactive
18,CCC(C)N (stereo not given),inactive
19,CCCCc1nc2cccnc2n1Cc1ccc(-c2ccccc2-c2nnn[nH]2)cc1,inactive
20,O=C1NC(c2ccccc2)(c2ccccc2)C(=O)N1COP(=O)(O)O,inactive

row,SMILES,Potency
1,CC(C)[C@H]1CC[C@H](C)C[C@@H]1O,inactive
2,NS(=O)(=O)c1ccc(NC(=O)CCC(=O)O)cc1,inactive
3,Cc1c(Cl)cccc1Cl,inactive
4,CNCc1ccc(NC(=O)c2c[nH]c3c2C(=O)CCC3)cc1,inactive
5,CN1CCN(C2Cc3ccccc3Sc3ccc(Cl)cc32)CC1 (stereo not given),inactive
6,NCC(=O)CCC(=O)O,inactive
7,C/C=C/C=C/C=O,inactive
8,CCOc1ccc2c(c1)C(C)=CC(C)(C)N2,inactive
9,CCOc1nc2cccc(C(=O)OC(C)OC(=O)OC3CCCCC3)c2n1Cc1ccc(-c2ccccc2-c2nn[nH]n2)cc1 (stereo not given),48.5 µM (active)
10,CCOc1cc([N+](=O)[O-])c(OCC)cc1N1CCOCC1,inactive
11,COc1cccc2sc(N)nc12,inactive
12,Clc1nc(C(Cl)(Cl)Cl)c(Cl)c(Cl)c1Cl,inactive
13,O=C(Nc1ccc(S(=O)(=O)N2CCOCC2)cc1)c1cc(Cl)ccc1NS(=O)(=O)c1ccc(Cl)s1,inactive
14,CCCCCCCCCCCCCCC(=O)NC(CO)CCCCCCCCCCCCCC (stereo not given),inactive
15,OC1CCCCC1c1ccccc1 (stereo not given),inactive
16,CCCNC(C)(C)COC(=O)c1ccccc1,inactive
17,CC(C)CC(=O)O,inactive
18,Cc1c(Cn2ccnc2)c2ccccc2n1CCC(=O)O,inactive
19,O=C1CCc2ccc(OCCCCN3CCN(c4cccc(Cl)c4Cl)CC3)cc2N1,inactive
20,CCOC(=O)[C@H](CCc1ccccc1)N[C@@H](C)C(=O)N1Cc2ccccc2C[C@H]1C(=O)O,inactive
